Compound activity (PubChem)
The entries come from a sample that favours hits as a whole.
NS1 function inh: qHTS Assay for Inhibitors of Influenza NS1 Protein Function; Potency, µM (highest dose often 46.1 µM); 270,000 compounds, 0.4% hits; calls by dose curve; also: actives are rising curves; nearly all actives have a fitted effect of over 50% in size
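Read-out: OD600 growth recovery of NS1-expressing budding yeast. Cells grown overnight at 30C in -URA glucose medium, washed, resuspended and diluted 1:100 in 2% galactose assay medium, pH 6.0. Same strain lacking NS1 served as positive control.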
Cruzain inh Det: qHTS Assay for Promiscuous and Specific Inhibitors of Cruzain (with detergent); 200,000 compounds, 0.43% hits; Cruzipain (Trypanosoma cruzi), P25779; Potency, µM, actives largely listed as inhibitors; purified cruzain, Z-FR-AMC fluorescence, 0.01% Triton; also: nearly all actives have a fitted effect of over 40% in size
Target sequence (P25779 123-467 limits assumed): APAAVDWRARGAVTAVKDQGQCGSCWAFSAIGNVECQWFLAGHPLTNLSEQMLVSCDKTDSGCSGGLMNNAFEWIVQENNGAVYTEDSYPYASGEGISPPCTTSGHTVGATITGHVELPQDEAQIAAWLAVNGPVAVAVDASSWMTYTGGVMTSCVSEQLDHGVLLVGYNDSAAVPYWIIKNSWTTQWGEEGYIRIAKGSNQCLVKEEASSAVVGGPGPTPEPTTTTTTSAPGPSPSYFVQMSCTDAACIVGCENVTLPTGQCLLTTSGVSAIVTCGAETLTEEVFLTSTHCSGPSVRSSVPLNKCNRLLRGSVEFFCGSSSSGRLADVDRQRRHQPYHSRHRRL
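Compounds were screened in titration against cruzain (1.5 nM) with 0.01% Triton X-100 to counter colloidal aggregation. Activity was the AMC fluorescence increase over 60 s after adding 2 uM Z-FR-AMC at pH 5.5.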
Cruzain inh noDet: qHTS Assay for Promiscuous and Specific Inhibitors of Cruzain (without detergent); Potency, µM, actives largely listed as inhibitors; Cruzipain (Trypanosoma cruzi), P25779; 200,000 compounds, 2.3% hits; purified cruzain, Z-FR-AMC fluorescence, no detergent; also: nearly all actives have a fitted effect of over 40% in size
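Detergent-free condition (0.00005% Triton X-100) in acetate buffer pH 5.5 with DTT. 1.5 nM enzyme and compound were pre-mixed 15 min, then 2 uM Z-FR-AMC substrate added; reaction progress from fluorescence change between first and third reads (60 s).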
Flu NS1 inh: Assay for Inhibitors of Influenza NS1 Protein Function: Hit Validation. 1,400 tested, under 10 active. shares compounds with NS1 function inh. influenza NS1 function cell assay, 15-point titration. activity change, negative = inhibition, % at 32.9 µM; calls by dose curve
Flu PR8 replic: Assay for Inhibitors of Influenza NS1 Protein Function: Influenza virus replication assay in MDCK cells infected with virus A/PR/8/34; shares compounds with NS1 function inh; 95 compounds, 30% hits; MDCK infected influenza A/PR/8/34, virus titer TCID50; active compounds read low; virus titer (log TCID50), log10 TCID50 at 5 µM; call rule not given here
Hits are given with their value; . = inactive; ? = inconclusive; / = not tested or not shown. Unless noted, calls follow the shape of the dose curve; as a rule, active = well fitted curve in the direction sought with a large enough effect; inconclusive = small, poorly fitted or top-dose-only effect, or another doubt; inactive = no such curve, though single readings can be large; an effect the other way counts as inactive or inconclusive.

SMILES | NS1 function inh | Cruzain inh Det | Cruzain inh noDet | Flu NS1 inh | others
COc1cccc(C2=NOC(C(=O)Nc3cccc(C(C)=O)c3)C2)c1 (stereo not given) | 2.8µM | . | . | .
CC1=NN2C(=N)/C(=C\c3cc(C)n(Cc4ccccc4)c3C)C(=O)N=C2S1 | . | / | / | /
Cc1sc2ncnc(SCC(=O)c3ccc(Cl)s3)c2c1C | 7.1µM | . | 10µM | .
CCOC(=O)c1cccc(-n2nnc3c(sc4nc(C)c(Br)c(C)c43)c2=O)c1 | / | . | . | /
CCCOc1ccc(C(=O)Nc2ccc(NC(=O)c3ccccc3)c(Br)c2)cc1 | / | . | . | /
CCCCNC(=O)c1onc(CCl)c1C(=O)OC | 1.1µM | . | . | .
Clc1ccccc1-c1nccc(NCc2ccccc2)n1 | / | . | . | /
CCOC(=O)c1ccc(N2CCN(c3ccccc3F)CC2)c(NC(=O)Nc2ccccc2)c1 | ? | . | ? | /
CNc1nnc(-c2cc3cc(Cl)ccc3oc2=O)s1 | . | . | . | /
Cc1ccc(Nc2c(-c3ccc(N(C)C)cc3)nc3ccccn23)cc1 | / | . | . | /
CCCCCCCN1C/C=C\C(c2ccc(OC)cc2)N(Cc2ccc(F)cc2)C(=O)[C@H]1Cc1ccccc1 (stereo not given in full) | ? | / | / | .
N=C1C(c2nc(-c3ccc(F)cc3)cs2)=C(O)CN1CCCN1CCOCC1 | . | . | . | /
COc1cccc(/C=N/n2c(C3CCCCC3)n[nH]c2=S)c1OC | . | / | / | /
COc1ccc(Oc2ncc3nc(C)c(=O)n(Cc4ccc(F)cc4)c3n2)cc1 | / | . | . | /
CCOC(=O)N1CCN(S(=O)(=O)c2ccc(C(=O)NNc3nc4c(C)cc(C)cc4s3)cc2)CC1 | 4µM | . | . | ?
Cc1ccccc1CNC(=O)Cn1c(=O)c2cccn2c2cccnc21 | / | . | . | /
CCOc1ccc(CCNC(=O)c2nccnc2C(=O)O)cc1OCC | . | / | / | /
O=C(NNC(=O)c1ccc(Br)cc1)c1ccncc1 | ? | / | / | .
C=C1c2cccc(C(F)(F)F)c2O[C@H](C(=O)OCC)[C@@H]1CCCCCC | / | . | . | /
COc1ccc(-n2cc(C(=O)NCCc3cc(OC)ccc3OC)c3ccccc3c2=O)cc1 | / | . | . | /
COc1ccc(-n2c(SCC(=O)N3CCCCC3)nc(O)cc2=O)cc1 | 11µM | . | . | ? | Flu PR8 replic=.
CN(C)C(=O)Oc1ccc2oc(=O)cc(-c3cc4ccccc4o3)c2c1 | ? | / | / | .
Cc1c(/C=N/NC(=O)c2ccc(O)cc2)c2ccccn2c1C(=O)c1ccc(F)cc1 | 8.9µM | . | ? | .
Cc1ccc(CCN2CC(C(=O)NC3CCCC3)CC2=O)cc1 (stereo not given) | ? | . | . | .
O=C(Nc1ccc2nc(SCC(=O)N3CCc4ccccc43)sc2c1)c1cccc(Cl)c1 | / | . | ? | /
SMILES | NS1 function inh | Cruzain inh Det | Cruzain inh noDet | Flu NS1 inh | others
CCC(=O)OCC(=O)Nc1ncc(C(F)(F)F)cc1Cl | . | / | / | /
Cc1cccc(NC(=O)c2cc(NC(=O)C3CC=CCC3C(=O)O)ccc2N2CCOCC2)c1 (stereo not given) | ? | . | . | /
CN(C)c1nc(N2CCOCC2)nc(N(c2ccccc2)c2ccccc2)n1 | . | . | ? | /
Cc1cc(OCC(=O)NC(Cc2ccc(Cl)cc2)C(=O)O)c2c3c(c(=O)oc2c1)CCCC3 (stereo not given) | 3.2µM | / | / | .
Cc1cc(OCC(=O)NC(Cc2ccc(Cl)cc2)C(=O)O)c2c(C)c(C)c(=O)oc2c1 (stereo not given) | 7.9µM | / | / | ? | Flu PR8 replic=.
N#CC(C#N)=NNc1ccc(OC(F)(F)F)cc1 | / | ? | . | /
O=C(NCC1CCCO1)C(c1ccco1)N(Cc1ccc(F)cc1)C(=O)CN1C(=O)c2ccccc2S1(=O)=O (stereo not given) | . | / | / | /
Cc1sc2c(c1C)c(=O)n(-c1ccc(Cl)cc1)c(=O)n2CC(=O)c1ccccc1 | / | . | . | /
Nc1nc2c(c(=O)[nH]1)N(C=O)[C@H](CNc1ccc(C(=O)N[C@@H](CCC(=O)O)C(=O)O)cc1)CN2 | / | . | . | /
CCOC(=O)c1cc(C)n(CC2CCC(C(=O)Nc3ccccc3OC)CC2)c1C (stereo not given) | / | . | . | /
COc1ccc(C2CC(c3ccccc3Cl)Nc3ncnn32)cc1OC (stereo not given) | 4.5µM | . | . | ?
Cc1ccc(C(=O)OC[C@H]2O[C@H](Cl)C[C@@H]2OC(=O)c2ccc(C)cc2)cc1 | / | . | . | /
COc1ccc(/C=C/c2nnc(NC(=O)CC(C)C)s2)cc1 | . | / | / | /
COc1ccc(Cl)cc1N=Nc1ncc[nH]1 | / | . | ? | /
COC(=O)/C=C1/SC(=NC(=O)c2ccccc2)NC1=O | . | . | . | /
O=C(CCSc1ccc(Cl)cc1)NC1CCCCC1 | ? | . | . | .
COc1ccc(C2N(c3ccc(F)cc3)C(=O)C3CCCN32)cc1 (stereo not given) | 1.1µM | . | . | .
COc1ccc(-c2noc(-c3ccc(NCc4ccccc4OC)c([N+](=O)[O-])c3)n2)cc1 | / | . | . | /
O=C(N/N=C\c1c(O)ccc2ccccc12)c1ccc(Cn2cccn2)o1 | ? | . | . | .
N#Cc1c(N2CCCC(O)C2)nc(N)c2c(N)nc3c(c12)CC(=O)N3C12CC3CC(CC(C3)C1)C2 (stereo not given) | . | . | . | /
COc1cccc(C2=NOC(C(=O)Nc3ccc(OC)c(OC)c3)C2)c1 (stereo not given) | . | . | . | /
O=C(N=C1SCC(=O)N1c1ccccc1Cl)c1ccco1 | 11µM | . | . | .
COc1ccccc1C(=O)Nc1cc2ccccc2oc1=O | ? | . | . | /
Cc1cccc(CN(CC(=O)N/N=C/c2cccs2)S(=O)(=O)c2ccc(Cl)cc2)c1 | 8.9µM | . | . | .
N#Cc1nc(-c2ccco2)oc1N1CCOCC1 | . | . | . | /
CCOC(=O)N1CCN(S(=O)(=O)c2ccc(C(=O)NNc3nc4ccc(Cl)cc4s3)cc2)CC1 | 7.9µM | . | . | .
CCN(CC)C(=O)Cn1c(=O)cc(C)c2c(C)nn(-c3cccc(Cl)c3C)c21 | / | . | . | /
CCOC(=O)c1c(C)[nH]c(C)c1S(=O)(=O)NCC(=O)Nc1cccc(SC)c1 | / | . | . | /
Cc1cnc(C(=O)OCC(=O)NC(=O)NC(C)C)cn1 | 1.4µM | . | . | .
COc1ccc(N2C(=O)CS(=O)(=O)C23C(=O)N(Cc2cccc(F)c2)c2ccccc23)cc1OC (stereo not given) | / | . | . | /
